These results are taken from PubChem BioAssay AID1347434 (National Center for Advancing Translational Sciences (NCATS), 2020).

Structures are written as SMILES. Several values for one entry are separate records, joined by “and”; a condition that tells them apart may be missing. Identical values can stand only once. The campaign covered roughly 1,200 compounds. About 30 (2%) were called active. Another 23% or so got no clear call; they are omitted. For the sample, actives were picked, then their nearest neighbours and some compounds at random. Values without a mark were called inactive. Calls follow the shape of the dose curve; as a rule, active = well fitted inhibition curve with a large enough effect; inconclusive = small, poorly fitted or top-dose-only effect; inactive = flat fitted curve, though single readings scatter.
% is scaled to controls: 0 for no effect and ±100 for the full control effect; potency is read from the fitted curve at half-maximal effect.

Single-stranded DNA cytosine deaminase (Homo sapiens), sequence (Q9GZX7 whole entry, looked up): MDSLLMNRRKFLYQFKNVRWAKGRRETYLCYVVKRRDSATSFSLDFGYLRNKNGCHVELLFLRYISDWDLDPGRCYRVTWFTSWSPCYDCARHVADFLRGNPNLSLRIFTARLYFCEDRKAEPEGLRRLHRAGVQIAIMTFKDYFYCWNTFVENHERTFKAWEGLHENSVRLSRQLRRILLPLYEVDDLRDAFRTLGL

This test addresses Single-stranded DNA cytosine deaminase (Homo sapiens) (UniProt Q9GZX7). The test is described as follows: Confirmatory qHTS assay for inhibitors of Activation Induced Cytidine Deaminase (AID): AID signals. The following applies: recombinant AID, FRET deamination/UDG coupled fluorescence, 4 h; series mostly up to 115 µM; activity, negative = inhibition: at the top concentration. From the text: Assay Provider (PI) Patricia Gearhart Ph.D. National Institute on Aging National Institute of Health (NIH), Bethesda, MD Assay Provider (PI) Rahul Kohli Ph.D. Perelman School of Medicine University of Pennsylvania, Philadelphia, PA Activation-Induced Deaminase (AID) is a cytosine deaminase which converts cytosine into uracil within stretches of ssDNA. The presence of uracil in DNA initiates a cascade of mutagenic DNA repair to introduce point mutations and DNA double strand breaks. Specific targeting of AID to the immunoglobulin heavy chain loci (Igh) promotes mutagenesis in the antibody variable region for somatic hypermutation (SHM) or switch regions leading to class switch recombination (CSR). However, AID also plays a role in accumulating unnecessary mutations across the genome. Mis-targeting of AID results in the initiation of tumor development and leads to greater drug resistance among cancer cells when continually expressed. To identify an AID inhibitor, a small molecule library will be screened in collaboration with NCATS core facility at NIH. To confirm biological function, inhibitors will be examined in an in vitro murine B-cell activation assay and subsequent secondary validation screens. Top molecules will be further screened to identify inhibitory efficacy against a wild type primary splenocytes assay. Using these approaches, we hope to identify a small molecule with great efficacy and low toxicity for use as a molecular probe to further characterize AID's intricacies, or even as a therapeutic. A FRET based analysis of cytosine deamination, was developed to identify potential inhibitors of AID catalytic activity. This screen has two signal output, Read 1 evaluates the AID inhibition response. The second readout (Read 2) evaluates UDG response and is uses as a counterscreen to exclude false positive inhibitors. Inhibition in AID and inactivity in the UDG signal is the desired outcome for this assay.
PROTOCOL TABLE SEQUENCE No. (e.g., 1, 2, 3, etc.); […] (e.g., Cells, Incubation, Reagent, etc.); VALUE; DESCRIPTION 1a; Reagent; 3 uL; [4/3x] 1 uM AID/2.67 U/mL UDG 1b; Reagent; 3 uL; 2 U/mL UDG 1c; Reagent; 3 uL; 1 uM AID 2a; Compound; 46 nL; Follow-up plates (0.64 uM - 10 mM) 2b; Control; 46 nL; ATA (16.4 nM - 10 mM) 3; Time; 10 min; incubation at room temperature 4; Reagents; 1 uL; [4x] 250 nM DJC20 / 250 nM DJC23 [Substrate] 5; Time; 4 hr; incubation at room temperature 6; Reagent; 4 uL; [2x] 250 mM NaOH 7; Time; 15 sec; centrifuge at 1000 rpm 8; Time; 30 min; incubation at room temperature 9a; Detection; fluorescence (Read 1: AID); EnVision (PerkinElmer) plate reader, 540 excitation and 590 emission filters 9b; Detection; fluorescence (Read 2: UDG); EnVision (PerkinElmer) plate reader, 560 excitation and 665 emission filters NOTES (numbers refer to sequence above) 1a; Reagents were dispensed in a medium-binding black solid-bottom Greiner plates (789176F) using a BioRptr liquid dispenser. Dispense 3 uL of [4/3x] 1 uM AID (provided by Kohli lab) and [4/3x] 2 U/mL UDG (NEB M0280L) into columns 1, 2, 5 to 48. 1b; Dispense 3 uL of [4/3x] 2 U/mL UDG into column 3. 1c; Dispense 3 uL of [4/3x] 1 uM AID into column 4. 2a; Compound ([…] [uM]: 0.64; 3.2; 16; 80; 400; 2,000; 10,000; 20,000) double pin-transferred (Dip Factor = 2) using the Kalypsys (Wako USA) pintool equipped with a 1536 pinhead for a final concentration range of 7.32 nM - 114 uM. 2b; 10 mM Aurintricarboxylic Acid (Sigma A1895) (ATA, 8-point, n = 2, 1:2.5 dilution in column 2) double pin-transferred (Dip Factor = 2) using the Kalypsys (Wako USA) pintool equipped with a 1536 pinhead for a [final] range of 186 nM - 114 uM. 3; Room temperature incubation. 4; Dispense 1 uL of substrate mixture from the Kohli lab [4x] […] DJC20 and [4x] 250 nM DJC23 into columns 1 to 48 . 5; Room temperature incubation. 6; Dispense 4 uL of […] [2x] 250 mM NaOH into columns 1 to 48. 7; Centrifugation step to remove bubbles. […]
In the case of `Cc1oc(-c2cccc(Br)c2)nc1Cn1c(SCc2cccc(F)c2)nc2cccnc21`, the “activity, negative = inhibition” value was 0.648%. On the same count and under the same terms, the same measure for `CCOC(=O)C1=C(CN(CC)Cc2ccccc2)NC(=O)NC1c1ccc(OC(C)C)cc1` (stereo not given): -13.7%. For the compound `CC(C)(Sc1ccc(CCN(CCCCC2CCCCC2)C(=O)NC2CCCCC2)cc1)C(=O)O`, the Potency was 31.6 µM (active) and 112 µM (active). With `Cc1cc(C)c(NC(=O)CSc2ncc(S(=O)(=O)c3ccc(C(C)(C)C)cc3)c(=O)[nH]2)c(C)c1`, the “activity, negative = inhibition” value is -9.91%.

As for `Cc1ccc(-c2ccc(=O)n(CC(=O)Nc3ccc(C)cc3Cl)n2)cc1`, the “activity, negative = inhibition” value was -24.2%. Still for that read-out and setting: in the case of `O=C(c1noc2c1CCCCC2)N1CCN(c2ccc(Cl)cc2)CC1` it was -0.744%.

As for `N#C/C(=C\c1ccc(-c2ccccc2C(=O)O)o1)c1nc2ccccc2[nH]1`, the “activity, negative = inhibition” value is 33.8%. As to `COc1cc(Cl)c(C)cc1NC(=O)CSc1ncc(S(=O)(=O)c2ccc(C(C)(C)C)cc2)c(=O)[nH]1`, the “activity, negative = inhibition” value was -18.9%.

Regarding `Cc1nn2c(=O)cc(COC(=O)c3ccc(NC(=O)C4CCCCC4)cc3)nc2s1`, the “activity, negative = inhibition” value was -2.33%. As for `CCc1nc2ccc(C(=O)N3CCN(c4ccc(Cl)cc4)CC3)cc2nc1CC`, the “activity, negative = inhibition” value is -22.4%.

With `COc1ccc(C(=O)Nc2nc3n(n2)C(c2ccc(Cl)cc2)C=C(c2ccccc2)N3)cc1OC` (stereo not given), the “activity, negative = inhibition” value was -25.4%. On the same count and under the same terms, in the case of `O=C(NCCc1ccc(Cl)cc1)c1ccc2c(c1)N(Cc1ccc(Cl)cc1)C(=O)CS2` it was -4.7%; in that of `COC(=O)c1cc(Cl)ccc1NC(=O)CSc1ncc(S(=O)(=O)c2ccc(Br)cc2)c(=O)[nH]1`, -7.72%; in that of `CCCOc1ccc(-c2nn(-c3ccccc3)cc2C2NC(=O)NC(C)=C2C(=O)OC(C)C)cc1` (stereo not given), -11.1%.

As to `COc1ccc2c(c1)Cc1sc(NC(=O)c3cccc(C)c3)nc1-2`, the “activity, negative = inhibition” value was -15.7%.

Take `Cc1cc(-c2ccc(C)c(S(=O)(=O)N3CCCC(C)C3)c2)on1` (stereo not given): the “activity, negative = inhibition” value was -12.9%. As for `C=Cc1ccc(CSc2nc(-c3ccc(OC)cc3)nc3c2Cc2c(CO)cnc(C)c2O3)cc1`, the “activity, negative = inhibition” value is -8.87%. Consider `Cc1ccc(Nc2c3c(nc4nc(-c5cccs5)nn24)CCCC3)cc1F`, for which the “activity, negative = inhibition” value is -24.6%. In the case of `CCOC(=O)c1c(C)n(-c2ccccc2)c2ccc(OC(=O)c3ccccc3NC(=O)C(C)(C)C)cc12`, the “activity, negative = inhibition” value is 11.3%. As for `Cc1ccc(C)c(N2CCN(C(=O)c3cc(S(=O)(=O)N4CCC(C)CC4)cn3C)CC2)c1`, the “activity, negative = inhibition” value was -14.5%. With `COc1ccc(-n2cc(-c3ccccc3)c3c(NC4CCCC4)ncnc32)cc1`, the “activity, negative = inhibition” value is -13.8%. `COc1ccc(C)cc1NC(=O)c1c(C)oc2ncn(CC(C)C)c(=O)c12`: the “activity, negative = inhibition” value was -3.76%. As to `Cc1cc(OCCCSc2nc(-c3ccc(C(C)(C)C)cc3)nc3cc(=O)[nH]n23)ccc1Cl`, the Potency was 31.6 µM (active). Take `CCOC(=O)c1ccc(-n2c(N)c(C(=O)OC)c3nc4ccccc4nc32)cc1`: the Potency is 25.1 µM (active). Regarding `CC(C)c1ccc(S(=O)(=O)c2cnc(SCC(=O)Nc3cccc(C(F)(F)F)c3)nc2N)cc1`, the “activity, negative = inhibition” value is -5.26%. As to `Cc1cccc(N(CC(=O)NCCSCc2cccc(Cl)c2)S(=O)(=O)c2ccccc2)c1C`, the “activity, negative = inhibition” value is -3.57%. For `COc1ccc(OC)c(Nc2sc(C(=O)c3ccccc3)c(N)c2S(=O)(=O)c2ccccc2)c1`, the “activity, negative = inhibition” value is -2.04%. For the compound `Cc1ccc(C)c(N2CCN(CCCNC(=O)c3cnn(-c4ccc(F)cc4)c3C3CCN(C(=O)OC(C)(C)C)CC3)CC2)c1`, the “activity, negative = inhibition” value was -1.81%.

Turning to `CC(C)c1ccc(NC(=O)c2ccc3c(O)c(S(=O)(=O)c4ccccc4)c(=O)[nH]c3c2)cc1`, the Potency was 31.6 µM (active). In the case of `Cc1ccc(-c2nc(C(=O)N3CCN(c4ccccc4)CC3)c3n2CCCCC3)cc1`, the “activity, negative = inhibition” value was -10.4%. On to `CC(C)(C)c1ccc(S(=O)(=O)c2cnc(SCC(=O)Nc3ccc(F)c(Cl)c3)[nH]c2=O)cc1`, for which the Potency is 35.5 µM (active). For `CCc1ccc(CNC(=O)c2ccc(CSc3nc4ccncc4n3Cc3ccccc3)cc2)cc1`, the “activity, negative = inhibition” value is 4.54%. With `CCC(Sc1nc2c(sc3ccccc32)c(=O)n1CCc1ccc(OC)c(OC)c1)C(=O)N(CC)CC` (stereo not given), the “activity, negative = inhibition” value was -18.2%. With `CCOC(=O)c1ccc(NC(=O)CC2Nc3cccc4cccc(c34)NC2=O)cc1` (stereo not given), the “activity, negative = inhibition” value was -7.25%. With `CCOC(=O)c1ccc(N2C(=O)c3[nH]nc(-c4ccccc4)c3C2c2ccc(CC)cc2)cc1` (stereo not given), the “activity, negative = inhibition” value was -2.39%. Regarding `CCc1cccc(-n2c(C)nc3c(cnn3-c3ccc(C)c(C)c3)c2=O)c1`, the “activity, negative = inhibition” value is -7.64%.

As for `COc1cccc(Nc2cc(-c3ccccc3)nc(C)n2)c1`, the “activity, negative = inhibition” value is -3.46%. Take `OCC1O[C@H]([S-])[C@H](O)[C@@H](O)[C@@H]1O.[Au+]` (stereo not given in full): the Potency is 12.6 µM (active). For the compound `COc1ccccc1N1CCN(C(=O)c2cc3ccc4ccc(C)[nH]c4c3n2)CC1`, the “activity, negative = inhibition” value is 3.08%. On to `Cc1ccc(C)c(N2CCN(C(=O)Cn3nc(Cc4cccnc4)c4ccccc4c3=O)CC2)c1`, for which the “activity, negative = inhibition” value is -7.71%. Still for that read-out and setting: in the case of `O=C(NCCn1cc(SCc2cccc(F)c2)c2ccccc21)c1cccc(C(F)(F)F)c1` it was 2.49%; in that of `CCN1C(=O)c2ccccc2S(=O)c2ccc(C(=O)N3CCN(c4cccc(C)c4)C(C)C3)cc21` (stereo not given), -22.1%.

As for `O=C(NCCn1cc(SCc2ccc(C(F)(F)F)cc2)c2ccccc21)c1cccs1`, the “activity, negative = inhibition” value was 7.38%. Regarding `Cc1ccc(N(CC(=O)N2CCN(c3cc(C)ccc3C)CC2)S(=O)(=O)c2c(C)nn(C)c2C)cc1`, the “activity, negative = inhibition” value is -24.2%. For `Cc1ccc(-n2cnc3cc(C(=O)NCCC4=CCCCC4)ccc32)c(C)c1`, the “activity, negative = inhibition” value is -13.5%.
